Assay outcomes deposited in PubChem by several laboratories.
Sampled rows, rich in hits. Any-hit rate of the full collection: about 2.2%.
TROY NFkB inh – inhibitors of TROY-dependent NF-kB signaling; Q293 LMP1-TROYcd NF-kB luciferase reporter, 4 h; inhibition, % at 10 µM; hit rate 0.98% among 360,000; AID 1347056;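 active = compounds whose plate-normalised and pattern-corrected inhibition of the luciferase reporter signal at the single screening dose is 50% or more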
LGR2 antag – Drosophila LGR2 receptor signaling inhibition. inhibition, % at 9.99 µM. AID 720647. HEK293 LGR2, CRE-luciferase, bursicon-stimulated, 4 h. hit rate 0.35% among 380,000;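 active = drop in luminescence signal, shown as inhibition above about 50% in the replicate tests, limit read from the data, passing the limit was not always enough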;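 also: agonist challenge used bursicon conditioned medium at about half maximal strength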
HSP90 inh – inhibitors of HSP90 luciferase refolding in rabbit reticulocyte lysate; luciferase refolding luminescence, 3 h; inhibition, % at 5.6 µM; hit rate 0.91% among 290,000;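 active = inhibition above the screen-wide mean plus 3 SD, computed separately per campaign, cut at about 16% in these data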;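 also: 0% = DMSO wells and 100% = 60 µM geldanamycin wells; inhibitors lower the luminescence because luciferase stays unfolded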
TWEAK Fn14 block – blocks TWEAK-Fn14 interaction in a reporter cell assay; TWEAK-stimulated Fn14 reporter cells, luciferase luminescence, 8 h; inhibition, % at 10 µM; hit rate 2% among 360,000; AID 1159606; in the data active = inhibition above about 50%
An asterisk follows results filed as active; ! = repeats disagree.

What do the screens show for `CC(=O)c1cccc(NC(=O)COc2cc3oc(=O)c(CC(C)O)c(C)c3cc2Cl)c1` (stereo unspecified)?
TROY NFkB inh: 45; LGR2 antag: 41; HSP90 inh: 0; TWEAK Fn14 block: 60*

How did Cc1cc(C(F)(F)F)nn1CC(=O)N1CCCCC1C (stereo unspecified) do in these assays?
HSP90 inh: 0; TWEAK Fn14 block: 83*

What do the screens show for `O=C(OCC(=O)N1CCc2ccccc21)c1ccccc1[N+](=O)[O-]`?
TROY NFkB inh: 50; LGR2 antag: 37; TWEAK Fn14 block: 60*

Results for COCC(C)Nc1ncnc2c1cnn2-c1ccc(Cl)cc1 (stereo unspecified) ?
TROY NFkB inh: 40; HSP90 inh: 5; TWEAK Fn14 block: 57*

What do the screens show for `Cc1ccc(S/C=C\C(=O)c2ccccc2)cc1`?
TROY NFkB inh: 53*; LGR2 antag: -5; HSP90 inh: 7; TWEAK Fn14 block: 88*

Results for Nc1ccc(-c2nnn(Cc3ccccc3)n2)cc1 ?
TROY NFkB inh: -38; LGR2 antag: -61; TWEAK Fn14 block: 65*

Results for CCCNS(=O)(=O)c1ccc(CCC(=O)Nc2cc(Cl)ccc2Oc2ccccc2)cc1 ?
TROY NFkB inh: 25; HSP90 inh: 5; TWEAK Fn14 block: 66*

How did CC(=O)N(C)C[C@@H]1Oc2cc(/C=C/c3ccccc3)ccc2S(=O)(=O)N([C@@H](C)CO)C[C@H]1C do in these assays?
LGR2 antag: -2

Results for C[C@H](CO)N1C[C@H](C)[C@@H](CN(C)C(=O)c2cccc(F)c2)Oc2cc(-c3ccncc3)ccc2S1(=O)=O ?
LGR2 antag: -11

What do the screens show for `O=C1C(=Cc2cccc(Cl)c2)CCc2ccccc21`?
TROY NFkB inh: -19; LGR2 antag: -29; TWEAK Fn14 block: 22

How did O=c1[nH]c(Nc2ccccc2)cc2cc(Br)ccc12 do in these assays?
TROY NFkB inh: -29; LGR2 antag: -16; TWEAK Fn14 block: -9

Results for CC(C)(C)OC(=O)NCc1ccc(CNC(=O)c2[nH]cnc2C(=O)NC2CCN(C(=O)OC(C)(C)C)CC2)cc1 ?
TROY NFkB inh: 48; TWEAK Fn14 block: 57*

How did O=C(C1CCOCC1)N1[C@H](CO)[C@H](c2ccccc2)C12CN(Cc1cncnc1)C2 do in these assays?
LGR2 antag: -3

Results for CO[C@H]1CN(C)C(=O)c2ccc(NC(=O)Nc3ccccc3F)cc2OC[C@@H](C)N(C(C)=O)C[C@@H]1C ?
LGR2 antag: 9

Results for C[C@H]1CN([C@@H](C)CO)C(=O)Cc2cc(NC(=O)Nc3ccc(C(F)(F)F)cc3)ccc2O[C@@H]1CN(C)S(=O)(=O)c1cccs1 ?
LGR2 antag: 15

What do the screens show for `Nc1ccc2c(c1)C(=O)C(=O)c1ccccc1-2`?
TROY NFkB inh: 59*; HSP90 inh: 16*; TWEAK Fn14 block: 105*

What do the screens show for `O=C(CSc1ncnc2ccccc12)Nc1ccc2c(c1)OCO2`?
TROY NFkB inh: -14; LGR2 antag: -37; HSP90 inh: -6; TWEAK Fn14 block: 65*

What do the screens show for `COc1cccc(/C=C/C(=O)OCC(=O)c2ccccc2)c1OC`?
TROY NFkB inh: 51*; LGR2 antag: -63; TWEAK Fn14 block: 65*

What do the screens show for `Clc1ccc2nc(N3CCCCC3)[nH]c2c1`?
TROY NFkB inh: -40; LGR2 antag: -10; HSP90 inh: 0; TWEAK Fn14 block: 27

Results for O=C1[C@@H]2Cc3ccccc3CN2C(=O)N1c1cccc(F)c1 ?
TROY NFkB inh: 62*; HSP90 inh: 0; TWEAK Fn14 block: 34

Results for Cc1c(C(=O)Nc2cccc(Cl)c2)oc2ccc(S(=O)(=O)N3CCC4(CC3)OCCO4)cc12 ?
TROY NFkB inh: 22; LGR2 antag: -4; HSP90 inh: -2; TWEAK Fn14 block: 62*

How did CSc1nc(N)nc(SCC(=O)C23CC4CC(CC(C4)C2)C3)c1C#N do in these assays?
TROY NFkB inh: 54*; LGR2 antag: -1; HSP90 inh: 3; TWEAK Fn14 block: 93*

Results for CCOC(=O)c1c(NC(=O)CC2SC(N)=NC2=O)sc2c1CCC(C)C2 (stereo unspecified) ?
TROY NFkB inh: 14; LGR2 antag: 8; HSP90 inh: 59*; TWEAK Fn14 block: -15

What do the screens show for `Cc1cc(/C=N/NC(=O)c2cccc([N+](=O)[O-])c2)c(C)n1-c1ccc(Cl)cc1Cl`?
HSP90 inh: -1; TWEAK Fn14 block: 95*

How did N#C[C@H]1[C@@H](c2ccccc2)[C@H](CO)N1C(=O)CCN1CCCCC1 do in these assays?
LGR2 antag: 13

Results for CO[C@@H]1CN(C)C(=O)c2cc(NC(=O)Nc3cccc(F)c3)ccc2OC[C@H](C)N(C(=O)C2CC2)C[C@@H]1C ?
LGR2 antag: 1

Results for Cc1cc(-c2nnc(SCC(=O)Nc3ccccc3C(F)(F)F)o2)c(C)n1-c1ccccc1 ?
TROY NFkB inh: 70*; HSP90 inh: 9; TWEAK Fn14 block: 92*

Results for CCOc1cc(/C=N/Nc2nc(-c3cccc(S(=O)(=O)N4CCCC4)c3)cs2)ccc1O ?
TROY NFkB inh: 15; LGR2 antag: 33; HSP90 inh: -2; TWEAK Fn14 block: 61*

How did COCCNC(=O)C[C@@H]1CC[C@H]2[C@@H](COC[C@H](O)CN2C(=O)Nc2ccc3c(c2)OCO3)O1 do in these assays?
LGR2 antag: -13

What do the screens show for `CCC(CC)C(=O)Nc1cccc(C(=O)Nc2ccc(S(=O)(=O)Nc3ccc(C)cc3)cc2)c1`?
TROY NFkB inh: 54*; LGR2 antag: 16; HSP90 inh: 0; TWEAK Fn14 block: 45

What do the screens show for `O=C(CSc1nnc2c(n1)[nH]c1ccccc12)N1CCCCC1`?
TROY NFkB inh: 12; LGR2 antag: -2; HSP90 inh: 11; TWEAK Fn14 block: 65*

What do the screens show for `CC(C)CNS(=O)(=O)c1ccc(CCC(=O)Nc2cc(Cl)ccc2Oc2ccccc2)cc1`?
TROY NFkB inh: 22; LGR2 antag: 13; HSP90 inh: -2; TWEAK Fn14 block: 49

What do the screens show for `Cc1ccc(C)c(N(CC(=O)Nc2cc(Cl)ccc2Oc2ccccc2)S(C)(=O)=O)c1`?
TROY NFkB inh: -7; HSP90 inh: 4; TWEAK Fn14 block: 27

Results for N#Cc1ccccc1Cn1cc(/C=C/[N+](=O)[O-])c2ccccc21 ?
TROY NFkB inh: 24; LGR2 antag: 69*; HSP90 inh: 7; TWEAK Fn14 block: 50

How did CS(=O)(=O)Nc1ccc2c(c1)[C@H]1C[C@@H](CC(=O)NCC(F)(F)F)O[C@@H](CO)[C@H]1O2 do in these assays?
LGR2 antag: -14

How did NCC[C@@H]1CC[C@@H](NC(=O)Nc2ccc(F)cc2)[C@@H](CO)O1 do in these assays?
LGR2 antag: 5

Results for O=C(NCCc1ccc(Cl)cc1)c1ccc2ccccc2n1 ?
TROY NFkB inh: -9; LGR2 antag: -31; HSP90 inh: -1; TWEAK Fn14 block: 18

How did COC(=O)c1ccc(/C=C(\C#N)C(=O)NC(C)c2ccccc2)cc1 (stereo unspecified) do in these assays?
TROY NFkB inh: 29; LGR2 antag: 22; HSP90 inh: 7; TWEAK Fn14 block: 57*
